This is a sample that favours compounds with a hit; in the whole collection about 2.6% have one here.
Cruzain Triton: inhibitors of Trypanosoma cruzi cruzain with detergent. purified cruzain, Z-FR-AMC fluorescence, 0.01% Triton. 0.43% of 200,000 active. Potency, µM, for the others: max response, negative = inhibition, usual class: inhibitors. AID 1478;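 note: plate controls were neutral wells for no effect and buffer without enzyme for full effect; nearly all actives have a fitted effect of over 40% in size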
Target sequence (P25779 123-467 limits assumed): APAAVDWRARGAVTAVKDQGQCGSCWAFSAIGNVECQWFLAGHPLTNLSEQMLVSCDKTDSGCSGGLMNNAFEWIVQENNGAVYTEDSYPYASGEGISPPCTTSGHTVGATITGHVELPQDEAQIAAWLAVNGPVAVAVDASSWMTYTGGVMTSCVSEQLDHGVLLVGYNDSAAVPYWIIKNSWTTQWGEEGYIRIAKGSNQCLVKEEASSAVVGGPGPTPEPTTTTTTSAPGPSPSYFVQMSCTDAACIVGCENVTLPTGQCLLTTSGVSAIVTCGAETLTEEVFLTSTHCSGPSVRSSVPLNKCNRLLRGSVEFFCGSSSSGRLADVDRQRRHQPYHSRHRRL
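Detergent-containing run (0.01% Triton X-100) in acetate buffer pH 5.5 with 5 mM DTT: enzyme at 1.5 nM final, 15 min compound preincubation at room temperature, then 2 uM Z-FR-AMC substrate. Activity taken as 60 s fluorescence increase at 360/450 nm.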
Cruzain inh noDet: blocks cruzain activity in detergent-free assay | purified cruzain, Z-FR-AMC fluorescence, no detergent | P25779 | 2.3% of 200,000 active | Potency, µM, for the others: max response, negative = inhibition, actives largely listed as inhibitors;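 note: plate controls were enzyme without inhibitor for no effect and buffer without enzyme for full effect; nearly all actives have a fitted effect of over 40% in size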
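Purified cruzain at 1.5 nM, pre-incubated 15 min with compound at room temperature in 100 mM sodium acetate pH 5.5, 5 mM DTT, 0.00005% Triton X-100. Reaction started with 2 uM Z-FR-AMC; AMC fluorescence increase over 60 s gives rate.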
Numbers without * were called inactive; ? = inconclusive; ! = not active in a repeat. Calls come from the whole dose curve; as a rule, active = well fitted curve in the direction sought with a large enough effect; inconclusive = small, poorly fitted or top-dose-only effect, or another doubt; inactive = no such curve, though single readings can be large; an effect the other way counts as inactive or inconclusive. Potency is the fitted concentration of half-maximal effect.

SMILES	Cruzain Triton	Cruzain inh noDet
C=CCC(O)(/C=C/c1ccccc1)c1ccccc1 (stereo not given)	0%	-1%
COCCN=C1OC(=O)N2C(=O)C3=C4C(C[C@H]5C(=O)N(c6ccccc6)C(=O)[C@H]5[C@H]4[C@@]12Cc1ccccc1)[C@H]1C(=O)N(c2ccccc2)C(=O)[C@H]1[C@H]3C (stereo not given in full)	3%	?
O=C(NCc1ccc2c(c1)OCO2)c1ccc2c(c1)N(Cc1ccccc1F)C(=O)c1ccccc1S2	-1%	?
N#Cc1c(NC(=O)CCC(=O)O)sc2c1CCCC2	-1%	4%
NC1=NC2(CCCCC2)N=C(Nc2ccc(Br)cc2)N1	28µM*	20µM*
OCCCc1nc2ccccc2n1CCOc1ccccc1	2%	-10%
C=C(COC)C1=CCC(C(=O)OC)(C(=O)OC)[C@@H](C[N+](=O)[O-])c2ccccc21	3%	6%
O=C(Nc1ncc(Cc2ccccc2Cl)s1)c1ccc2c(c1)CC(c1ccccc1)OC2=O (stereo not given)	-2%	32µM*
CSc1ccc(/C=C(/NC(=O)c2ccc(C)cc2)C(=O)Nc2cccc(C)c2)cc1	-6%	6.3µM*
CCc1nnc2c(Nc3cc(OC)c(Cl)cc3OC)nc3ccccc3n12	2%	2%
Cc1cccc(Cn2c(CN3CCCC(C)C3)nc3c2c(=O)n(C)c(=O)n3C)c1 (stereo not given)	0%	0%
COCCn1c(=NC(=O)c2ccc(S(=O)(=O)N3CCc4ccccc4C3)cc2)sc2cc(OC)ccc21	-3%	4µM*
Cc1ccc(NC(=O)C(C)OC(=O)c2ccc(NS(=O)(=O)c3ccc(F)c(F)c3)cc2)cc1 (stereo not given)	-10%	-23%
CCn1c(C)c(C)c2cc(C(=O)NCc3cccc(C)c3)ccc21	-5%	-8%
CCc1ccc(N2CSC3=C(C#N)C(c4cccs4)CC(=O)N3C2)cc1 (stereo not given)	-8%	?
O=C(COC(=O)CNC(=O)c1ccccc1)Nc1nc(-c2ccccc2)cs1	25µM*	?
Cc1ccc(C)c(NC(=O)Cn2c(=O)n(CC3CCCO3)c(=O)c3ccccc32)c1 (stereo not given)	1%	0%
Cc1c(CNC2CCCCCC2)c(C(=O)O)c(C)n1Cc1ccc(F)cc1Cl	-3%	5%
O=S(=O)(c1ccccc1)N1CCC2(CCCN(c3ccncc3)C2)CC1	1%	3%
Cc1cc(C)c2oc(-c3ccc(NC(=O)c4cc(Br)ccc4Cl)cc3)nc2c1	-1%	2.5µM*
CCN(CC)c1ccc(C(=O)OCC(=O)Nc2cc3oc4ccccc4c3cc2OC)cc1	-17%	13µM*
CCn1nc([N+](=O)[O-])c(C(C#N)c2nc3cc(C(F)(F)F)ccc3s2)c(Cl)c1=O (stereo not given)	22µM*	?
Cc1cccc(OCc2ccc(-c3nc(C#N)c(NCc4cccnc4)o3)o2)c1	-9%	?
CCOC(=O)n1c(=O)oc2ccccc21	7%	2%
CCCCCCc1cc2cc(S(=O)(=O)c3ccc(F)cc3)c(=O)oc2cc1O	-7%	25µM*
SMILES	Cruzain Triton	Cruzain inh noDet
CSc1cccc(NC(=O)C2CCN(S(C)(=O)=O)CC2)c1	10%	1%
COc1ccc(OC)c(NC(=O)c2cc(-c3ccc(C)cc3O)n[nH]2)c1	-2%	-25%
COc1ccc(-c2noc(CC(=O)Nc3ccc(C)c(F)c3)n2)cc1	-2%	-23%
N#C/C(=C\c1cn(Cc2ccc(F)cc2)c2ccccc12)C(=O)NCc1ccco1	-12%	?
CCCC(=O)NCc1ccc2c(c1)cc(C)n2C	7%	4%
COc1ccc(-c2nn(C)c3sc(C(=O)N4CCN(c5cccc(C)c5C)CC4)cc23)cc1OC	1%	-10%
O=C(NCc1ccc(Cl)cc1)C1CCN(S(=O)(=O)c2ccc3c(c2)CCCN3C(=O)C2CCC2)CC1	-5%	17%
CCOc1ccc(-c2cc(NC(=O)c3ccccc3)c(C(=O)OC)s2)cc1	-2%	8%
CC(/C=N/NC(=O)c1cc(-c2ccc(Cl)cc2)nc2ccccc12)=C\c1ccco1	-2%	7.9µM*
O=[N+]([O-])c1cc(-c2nc(-c3ccncc3)no2)ccc1NCc1ccccc1	-4%	9%
COc1cccc(NC(=O)CSc2nc(=O)n(Cc3ccncc3)c3c2CCC3)c1	-1%	2%
CC(=O)Nc1sc(C)c(C)c1C(=O)OCC(=O)Nc1cc(S(=O)(=O)N2CCCCC2)ccc1Cl	-5%	25µM*
Cc1cccc(OCCCSc2nc(-c3ccc(C(C)(C)C)cc3)nc3cc(=O)[nH]n23)c1C	-11%	10µM*
CCCCc1ccc(C(=O)N/C(=C\c2ccc(C)cc2)C(=O)NC2CCCCC2)cc1	0%	2%
CCOC(=O)C(C)Sc1nnc2cc(C)c3ccccc3n12 (stereo not given)	-5%	-12%
O=C1CCCC2=C1C(c1ccc(Br)cc1)c1c([nH]c(=S)[nH]c1=O)N2 (stereo not given)	18µM*	16µM*
COc1ccc(CCNC(=O)c2cc3c(s2)-c2ccccc2OC3)cc1OC	-25%	?
COc1ccc(N2C(=O)CSC23C(=O)N(CC(=O)Nc2ccccc2F)c2ccccc23)cc1 (stereo not given)	0%	-26%
O=C(CCCCCn1c(=O)c2sccc2n(CC(=O)Nc2cc(C(F)(F)F)ccc2Cl)c1=O)NCc1ccccc1Cl	-7%	16µM*
O=C(NC(=S)Nc1nc(-c2ccccc2)cs1)c1cccs1	-4%	?
COC(=O)c1ccc(CSc2nc3c([nH]c4ccccc43)c(=O)n2-c2ccc(Cl)cc2)o1	3%	-3%
Cc1cccc(-c2cc(-c3ccccc3)nc(SCC(=O)Nc3ccccc3)c2C#N)c1	1%	12%
COc1cc2c(cc1NC(=O)COc1cc(C)ccc1C)oc1ccccc12	0%	1%
CC1=C(C(=O)Nc2cccnc2)C(c2ccccc2Cl)n2nc(-c3ccccc3)nc2N1 (stereo not given)	-4%	11%
N#CCCn1c(=O)c(CCc2ccccc2)nc2cnc(Nc3ccccc3)nc21	1%	?
SMILES	Cruzain Triton	Cruzain inh noDet
Cc1ccc(CN2CCSc3ccc(C(=O)Nc4cc(C)cc(C)c4)cc32)cc1	-19%	10µM*
Cc1ccc(NC(=O)C(=O)NCC(c2cccnc2)N2CCN(Cc3ccccc3)CC2)cc1Cl (stereo not given)	-5%	-9%
CN(C)CCNC(=O)c1cc2c(s1)-c1ccccc1OC2	?	10µM*
CN(C)c1ncc2nc(-c3cc(F)cc(F)c3)c(=O)n(C3CC3)c2n1	3%	14%
O=C(Nc1ccc([N+](=O)[O-])cc1Cl)c1cc(Cl)ccc1O	5.6µM*!	13%
CCOC(=O)c1c(-c2ccc(C)cc2)csc1NC1=NS(=O)(=O)c2ccccc21	-5%	7.9µM*
CCn1c(=O)cc(OCC(=O)N2CCN(c3ccc(OC)cc3)CC2)c2ccccc21	1%	-8%
Cc1ccc(CN2C(=O)c3ccccc3CC2(C)C(=O)NC2CCCCC2)cc1 (stereo not given)	0%	5%
COc1ccc(C2c3c(-c4ccccc4O)n[nH]c3C(=O)N2CCc2ccccc2)cc1 (stereo not given)	-10%	32µM*
COc1ccc(C(C(=O)NC2CCCCC2)N(C(=O)CCl)c2ccc(Cl)cc2)cc1 (stereo not given)	2%	?
c1ccc(Nc2c(-c3c[nH]c4ccccc34)nc3ccccn23)cc1	-11%	3%
CCc1nnc(NS(=O)(=O)c2ccc(NC(=S)NC(=O)c3ccccc3)cc2)s1	-12%	-2%
Cc1ccc(C)c(CN2C(=O)c3ccccc3S(=O)(=O)c3ccc(C(=O)NCCc4ccc(Cl)cc4)cc32)c1	5%	10µM*
CCCC(O)c1nc2ccccc2n1CCCCOc1ccc(OC)cc1 (stereo not given)	-5%	2%
CC(=O)c1ccc(NC(=O)CCn2cccn2)cc1	-3%	0%
O=C(Cc1ccccc1)NCC(=O)OCC(=O)c1ccc(Cl)c([N+](=O)[O-])c1	?	16µM*

Compound activity: PubChem, National Center for Advancing Translational Sciences (NCATS)
